Data from the supplement of paper PMC10849652.
About 7,900 targets were measured; listed, in parts, are those with a hit and a random draw of the rest. About 0.6% of all pairs of compound and target were hits. Unmarked numbers belong to inactive results.

How the values were obtained:
Assay in all cases: log2 fold change, soluble protein after heating vs DMSO (PISA); higher = thermal stabilisation; K562 cells, 10 uM, 30 min; active = over 0.2 and 3.5 SD of the protein, either way, in both replicates (recomputed)
erlotinib = compound: C#Cc1cccc(Nc2ncnc3cc(OCCOC)c(OCCOC)cc23)c1 [erlotinib]
Method in brief: (§1)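 K562 cells (2×10^6 cells/mL) were treated with 10 μM compound for 30 min, and aliquots were heated for 3 min over 48°C-58°C. Pooled aliquots were extracted in PBS with 0.5% NP-40 at 4°C, and the supernatant after 21,000xg for 90 min was measured by TMTpro 16plex LC-MS/MS with channel sums equalised. Reported thermal stability, relative to control samples and from duplicates, is a log2 fold change.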

[1] = compound: C/C(=N\NC(=O)C1=CC(=CC=C1)S(=O)(=O)N2CCOCC2)/C3=C(C=CC(=C3)Cl)O
Method in brief: as §1

[2] = compound: C1=CC(=C(C=C1Cl)C2=NC3=NC=CN=C3C(=N2)NC4=CC=NC=C4)F
Method in brief: as §1

[3] = compound: C1=CC(=CC=C1C2=NC3=C(N2)C=C(C=C3)C(=O)N)OC4=CC=C(C=C4)Cl
Method in brief: as §1

[4] = compound: C1=CC2=C(C=CC(=C2)/C=C\3/C(=O)NC(=NCC4=CC=CS4)S3)N=C1
Method in brief: as §1

[5] = compound: C1=CC2=NC=CN=C2C=C1/C=C/3\C(=O)NC(=O)S3
Method in brief: as §1

[6] = compound: C1=CC=C(C=C1)C2=NC(=C(N2)C3=CC=NC=C3)C4=CC(=C(C=C4)Cl)O
Method in brief: as §1

[7] = compound: C1=CC=C2C(=C1)C3=NNC4=CC=CC(=C43)C2=O
Method in brief: as §1

[8] = compound: C1CCN(C1)C(=O)NC2=CC=CC(=C2)NC3=NC=C(C(=N3)NCCC4=CN=CN4)Br
Method in brief: as §1

[9] = compound: C1CN(CCC1(CC2=CC=C(C=C2)Cl)N)C3=NC=NC4=C3C=CN4
Method in brief: as §1

IRAK-1-4 Inhibitor I = compound: C1COCCN1CCN2C3=CC=CC=C3N=C2NC(=O)C4=CC(=CC=C4)[N+](=O)[O-] [IRAK-1-4 Inhibitor I]
Method in brief: as §1

ibrutinib = compound: C=CC(=O)N1CCC[C@@H](n2nc(-c3ccc(Oc4ccccc4)cc3)c3c(N)ncnc32)C1 [ibrutinib]
Method in brief: as §1

[10] = compound: CC(=O)c1cnc2ccc(-c3cc(Cl)c(O)c(Cl)c3)nc2c1N[C@H]1CC[C@H](CN(C)C)CC1
Method in brief: as §1

ralimetinib = compound: CC(C)(C)Cn1c(N)nc2ccc(-c3[nH]c(C(C)(C)C)nc3-c3ccc(F)cc3)nc21 [ralimetinib]
Method in brief: as §1

[11] = compound: CC(C)(O)CC(=O)NCCn1ccc2ncnc(Nc3ccc(Oc4cccc(C(F)(F)F)c4)c(Cl)c3)c21
Method in brief: as §1

[12] = compound: CC(C)C1=C2N=C(C=C(N2N=C1)NCC3=CC=CC=C3)NCCCCCCN
Method in brief: as §1

[13] = compound: CC(C)C[C@@H](C=O)NC(=O)[C@H](CC(C)C)NC(=O)[C@H](CC(C)C)NC(=O)OCc1ccccc1
Method in brief: as §1

pinometostat = compound: CC(C)N(C[C@H]1O[C@@H](n2cnc3c(N)ncnc32)[C@H](O)[C@@H]1O)[C@H]1C[C@@H](CCc2nc3cc(C(C)(C)C)ccc3[nH]2)C1 [pinometostat]
Method in brief: as §1

[14] = compound: CC1=C(C(CC(=O)N1)C2=CC=C(C=C2)C(F)(F)F)C(=O)NC3=C(C=C4C(=C3)C=NN4)F
Method in brief: as §1

[15] = compound: CC1=C(C2=C(C=C1)C(=O)C3=CC=CC=C3N2CCCN)C
Method in brief: as §1

Sequence of UniProt Q9BPX3 (Q9BPX3 whole entry, looked up): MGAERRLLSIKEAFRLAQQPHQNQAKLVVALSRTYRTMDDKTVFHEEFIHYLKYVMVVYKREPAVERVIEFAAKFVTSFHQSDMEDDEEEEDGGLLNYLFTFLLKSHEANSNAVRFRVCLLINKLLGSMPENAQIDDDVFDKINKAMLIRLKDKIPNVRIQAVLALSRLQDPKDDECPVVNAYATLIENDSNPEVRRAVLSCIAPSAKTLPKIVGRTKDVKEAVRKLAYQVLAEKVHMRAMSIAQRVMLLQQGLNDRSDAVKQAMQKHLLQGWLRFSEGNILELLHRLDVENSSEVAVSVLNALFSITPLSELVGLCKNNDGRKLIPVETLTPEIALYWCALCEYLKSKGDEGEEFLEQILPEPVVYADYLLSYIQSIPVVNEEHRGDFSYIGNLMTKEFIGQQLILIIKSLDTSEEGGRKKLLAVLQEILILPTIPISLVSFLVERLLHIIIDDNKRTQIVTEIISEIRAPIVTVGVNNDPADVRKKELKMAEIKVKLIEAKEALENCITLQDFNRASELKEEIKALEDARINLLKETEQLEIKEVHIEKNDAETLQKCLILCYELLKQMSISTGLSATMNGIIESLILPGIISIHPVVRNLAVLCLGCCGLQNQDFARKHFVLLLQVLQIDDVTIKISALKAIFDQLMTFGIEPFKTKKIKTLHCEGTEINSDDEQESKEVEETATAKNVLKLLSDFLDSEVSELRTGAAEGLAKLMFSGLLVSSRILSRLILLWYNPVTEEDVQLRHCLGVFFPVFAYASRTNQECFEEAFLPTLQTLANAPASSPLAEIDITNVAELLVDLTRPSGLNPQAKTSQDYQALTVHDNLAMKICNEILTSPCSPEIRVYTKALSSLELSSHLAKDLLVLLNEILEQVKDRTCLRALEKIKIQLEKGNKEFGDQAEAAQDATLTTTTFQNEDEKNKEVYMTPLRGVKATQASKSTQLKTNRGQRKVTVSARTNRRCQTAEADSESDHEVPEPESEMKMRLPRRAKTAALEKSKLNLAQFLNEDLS
Sequence of UniProt Q8WVJ2 (Q8WVJ2 whole entry, looked up): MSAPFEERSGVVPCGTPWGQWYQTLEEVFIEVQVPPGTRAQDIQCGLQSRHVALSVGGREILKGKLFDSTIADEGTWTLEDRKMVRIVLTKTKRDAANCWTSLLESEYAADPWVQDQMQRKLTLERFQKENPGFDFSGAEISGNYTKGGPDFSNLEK
Sequence of UniProt Q9BRA0 (Q9BRA0 whole entry, looked up): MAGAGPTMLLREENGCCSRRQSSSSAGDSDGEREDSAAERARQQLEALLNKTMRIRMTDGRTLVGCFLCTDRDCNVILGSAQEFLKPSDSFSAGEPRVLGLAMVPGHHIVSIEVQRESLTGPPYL
Sequence of UniProt Q9Y2A7 (Q9Y2A7 whole entry, looked up): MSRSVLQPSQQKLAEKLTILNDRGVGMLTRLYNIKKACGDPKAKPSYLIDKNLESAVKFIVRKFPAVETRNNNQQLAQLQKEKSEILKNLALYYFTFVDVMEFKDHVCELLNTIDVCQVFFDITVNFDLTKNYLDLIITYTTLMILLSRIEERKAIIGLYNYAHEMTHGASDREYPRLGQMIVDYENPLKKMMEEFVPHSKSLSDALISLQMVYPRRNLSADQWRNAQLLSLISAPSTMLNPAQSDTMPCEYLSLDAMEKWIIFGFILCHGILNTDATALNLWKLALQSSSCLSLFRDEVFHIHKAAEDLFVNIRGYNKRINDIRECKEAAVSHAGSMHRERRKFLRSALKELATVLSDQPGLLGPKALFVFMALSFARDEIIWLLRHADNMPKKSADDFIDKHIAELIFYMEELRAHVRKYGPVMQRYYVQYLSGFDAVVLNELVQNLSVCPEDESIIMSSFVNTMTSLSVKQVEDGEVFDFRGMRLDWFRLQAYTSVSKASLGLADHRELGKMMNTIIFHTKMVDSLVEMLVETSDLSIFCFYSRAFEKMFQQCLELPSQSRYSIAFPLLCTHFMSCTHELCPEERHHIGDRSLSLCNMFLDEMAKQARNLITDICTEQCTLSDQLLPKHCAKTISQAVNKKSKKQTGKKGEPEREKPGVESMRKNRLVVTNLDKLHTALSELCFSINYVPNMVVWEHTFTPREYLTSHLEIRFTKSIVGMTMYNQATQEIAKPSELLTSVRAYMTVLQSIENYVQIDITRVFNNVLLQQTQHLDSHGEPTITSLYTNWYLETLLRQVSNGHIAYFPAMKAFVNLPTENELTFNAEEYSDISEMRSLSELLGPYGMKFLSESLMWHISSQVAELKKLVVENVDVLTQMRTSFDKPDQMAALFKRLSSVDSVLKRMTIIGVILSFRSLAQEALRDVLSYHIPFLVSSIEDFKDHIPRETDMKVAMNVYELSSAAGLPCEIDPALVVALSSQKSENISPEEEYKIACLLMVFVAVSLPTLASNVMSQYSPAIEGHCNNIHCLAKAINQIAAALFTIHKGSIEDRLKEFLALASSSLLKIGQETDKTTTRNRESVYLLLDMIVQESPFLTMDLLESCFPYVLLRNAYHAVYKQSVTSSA
Sequence of UniProt O14524 (O14524 whole entry, looked up): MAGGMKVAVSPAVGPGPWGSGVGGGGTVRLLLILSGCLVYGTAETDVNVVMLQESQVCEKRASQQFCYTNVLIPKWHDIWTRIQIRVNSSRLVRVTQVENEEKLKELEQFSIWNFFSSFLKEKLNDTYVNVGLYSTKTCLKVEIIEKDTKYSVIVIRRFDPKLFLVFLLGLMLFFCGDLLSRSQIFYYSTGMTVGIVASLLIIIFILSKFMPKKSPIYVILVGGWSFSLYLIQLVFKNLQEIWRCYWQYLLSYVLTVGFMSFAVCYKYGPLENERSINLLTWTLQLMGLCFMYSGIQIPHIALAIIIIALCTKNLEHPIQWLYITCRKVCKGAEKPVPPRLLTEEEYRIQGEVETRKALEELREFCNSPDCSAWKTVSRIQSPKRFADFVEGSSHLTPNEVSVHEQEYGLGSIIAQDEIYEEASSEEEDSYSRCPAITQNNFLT
Sequence of UniProt Q9Y2I1 (Q9Y2I1 whole entry, looked up): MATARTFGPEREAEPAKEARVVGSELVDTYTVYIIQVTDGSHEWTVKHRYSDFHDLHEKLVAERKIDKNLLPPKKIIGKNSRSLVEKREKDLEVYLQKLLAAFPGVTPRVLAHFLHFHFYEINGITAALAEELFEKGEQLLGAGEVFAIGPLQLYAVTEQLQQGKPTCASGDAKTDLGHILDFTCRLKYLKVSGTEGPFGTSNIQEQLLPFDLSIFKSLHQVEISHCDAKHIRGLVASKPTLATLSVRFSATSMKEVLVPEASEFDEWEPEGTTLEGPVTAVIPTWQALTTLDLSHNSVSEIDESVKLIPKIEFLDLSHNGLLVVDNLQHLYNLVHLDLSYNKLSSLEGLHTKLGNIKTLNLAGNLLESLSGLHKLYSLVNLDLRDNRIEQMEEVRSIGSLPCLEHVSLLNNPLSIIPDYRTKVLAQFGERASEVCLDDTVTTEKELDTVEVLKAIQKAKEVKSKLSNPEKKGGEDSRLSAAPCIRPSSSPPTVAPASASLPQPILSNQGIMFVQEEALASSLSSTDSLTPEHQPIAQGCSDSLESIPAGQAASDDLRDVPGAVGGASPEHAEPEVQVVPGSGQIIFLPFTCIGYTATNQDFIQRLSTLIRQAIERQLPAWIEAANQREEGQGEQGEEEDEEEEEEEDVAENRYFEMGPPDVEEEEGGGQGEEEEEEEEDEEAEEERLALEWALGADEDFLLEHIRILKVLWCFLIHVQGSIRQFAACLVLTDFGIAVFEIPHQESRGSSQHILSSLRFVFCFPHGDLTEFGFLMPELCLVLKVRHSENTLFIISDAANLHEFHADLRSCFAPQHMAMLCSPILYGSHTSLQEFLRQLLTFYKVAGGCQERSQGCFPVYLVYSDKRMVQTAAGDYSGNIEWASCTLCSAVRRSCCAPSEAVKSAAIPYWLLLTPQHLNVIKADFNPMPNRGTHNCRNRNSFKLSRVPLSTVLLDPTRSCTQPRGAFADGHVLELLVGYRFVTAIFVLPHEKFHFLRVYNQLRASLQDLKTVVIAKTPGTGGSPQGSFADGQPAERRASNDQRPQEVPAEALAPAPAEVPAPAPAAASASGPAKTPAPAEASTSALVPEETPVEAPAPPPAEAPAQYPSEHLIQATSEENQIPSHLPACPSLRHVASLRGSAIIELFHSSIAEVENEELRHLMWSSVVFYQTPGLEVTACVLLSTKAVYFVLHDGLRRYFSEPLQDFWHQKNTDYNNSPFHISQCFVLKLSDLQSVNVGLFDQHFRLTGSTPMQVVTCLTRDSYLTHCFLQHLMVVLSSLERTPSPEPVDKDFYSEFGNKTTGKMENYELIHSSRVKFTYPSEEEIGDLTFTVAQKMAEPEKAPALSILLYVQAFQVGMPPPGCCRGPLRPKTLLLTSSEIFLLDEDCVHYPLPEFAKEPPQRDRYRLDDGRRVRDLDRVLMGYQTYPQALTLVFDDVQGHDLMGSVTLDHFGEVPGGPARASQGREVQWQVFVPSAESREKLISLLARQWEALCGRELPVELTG
Sequence of UniProt Q9BWT6 (Q9BWT6 whole entry, looked up): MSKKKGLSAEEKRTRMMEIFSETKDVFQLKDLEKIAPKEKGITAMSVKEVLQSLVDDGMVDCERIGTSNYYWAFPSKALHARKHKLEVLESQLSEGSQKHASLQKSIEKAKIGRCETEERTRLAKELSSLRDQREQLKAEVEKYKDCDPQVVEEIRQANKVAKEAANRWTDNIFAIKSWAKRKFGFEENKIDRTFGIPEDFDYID
Sequence of UniProt O00217 (O00217 whole entry, looked up): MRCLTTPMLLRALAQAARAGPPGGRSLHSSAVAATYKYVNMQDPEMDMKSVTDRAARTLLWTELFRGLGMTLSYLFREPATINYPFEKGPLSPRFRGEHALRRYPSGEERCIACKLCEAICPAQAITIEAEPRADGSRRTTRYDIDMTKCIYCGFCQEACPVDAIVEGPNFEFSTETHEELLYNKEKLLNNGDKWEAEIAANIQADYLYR
Sequence of UniProt P15531 (P15531 whole entry, looked up): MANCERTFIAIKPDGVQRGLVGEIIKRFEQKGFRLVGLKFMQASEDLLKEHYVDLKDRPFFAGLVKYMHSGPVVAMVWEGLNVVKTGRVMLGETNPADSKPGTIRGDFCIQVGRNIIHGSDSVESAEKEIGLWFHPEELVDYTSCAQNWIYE

| Target | log2 fold change (erlotinib) | log2 fold change [1] | log2 fold change [2] | log2 fold change [3] | log2 fold change [4] | log2 fold change [5] | log2 fold change [6] | log2 fold change [7] | log2 fold change [8] | log2 fold change [9] | log2 fold change (IRAK-1-4 Inhibitor I) | log2 fold change (ibrutinib) | log2 fold change [10] | log2 fold change (ralimetinib) | log2 fold change [11] | log2 fold change [12] | log2 fold change [13] | log2 fold change (pinometostat) | log2 fold change [14] | log2 fold change [15] |
| --- | --- | --- | --- | --- | --- | --- | --- | --- | --- | --- | --- | --- | --- | --- | --- | --- | --- | --- | --- | --- |
| NME1 isoform 2 (UniProt P15531) | 0.034 | -0.015 | 0.038 | 0.092 | 0.063 | -0.05 | -0.048 | -0.001 | 0.032 | 0.074 | 0.021 | 0.107 | -0.007 | -0.035 | 0.03 | 0.041 | 0.032 | -0.017 | -0.192 | 0.038 |
| NEMP1 (UniProt O14524) | -0.003 | -0.011 | -0.027 | 0.023 | 0.049 | 0.016 | -0.056 | -0.162 | 0.068 | 0.048 | 0.003 | -0.01 | -0.081 | -0.03 | -0.023 | -0.508 (active) | 0.08 | 0.009 | 0.099 | -0.119 |
| NISCH (UniProt Q9Y2I1) | 0.141 | 0.1 | -0.083 | 0.026 | 0.089 | 0.068 | 0.044 | -0.144 | 0.039 | -0.032 | 0.053 | 0 | -0.037 | 0.02 | 0.007 | -0.429 | 0.028 | 0.047 | 0.018 | 0.004 |
| NAPG (UniProt Q99747) | 0.081 | 0.134 | 0.072 | -0.019 | 0.021 | 0.038 | -0.009 | 0.033 | -0.037 | -0.016 | -0.071 | -0.014 | -0.067 | -0.012 | -0.069 | -0.248 | 0.028 | 0.016 | 0 | 0.016 |
| NHLRC2 (UniProt Q8NBF2) | 0.035 | 0 | -0.059 | 0.057 | 0.065 | -0.074 | -0.114 | 0.042 | 0.051 | 0.001 | 0.039 | 0.07 | -0.02 | -0.122 | -0.026 | -0.124 | 0.143 | 0.013 | 0.004 | 0.023 |
| NCKAP1 isoform 2 (UniProt Q9Y2A7) | -0.019 | 0.096 | 0.056 | 0.02 | 0.015 | 0.02 | 0.024 | -0.003 | -0.037 | 0.027 | 0 | 0.002 | -0.063 | 0.07 | -0.038 | -0.047 | -0.037 | 0.01 | 0.017 | -0.009 |
| OGFOD1 (UniProt Q8N543) | 0.043 | -0.18 | 0.02 | 0.007 | 0.015 | 0.11 | -0.01 | 0.014 | 0.007 | 0.03 | 0.07 | -0.036 | 0.009 | -0.05 | -0.023 | -0.018 | 0.035 | -0.011 | -0.028 | 0.036 |
| MRPS6 (UniProt P82932) | 0.001 | 0.006 | 0.006 | 0.088 | 0.01 | 0.112 | 0.128 | 0.079 | -0.039 | -0.093 | -0.193 | -0.007 | -0.079 | 0.012 | -0.158 | -0.003 | -0.009 | -0.007 | 0.003 | -0.139 |
| MND1 (UniProt Q9BWT6) | -0.068 | 0.034 | -0.003 | -0.002 | -0.011 | 0.015 | -0.019 | 0.009 | -0.081 | -0.017 | -0.022 | 0.069 | -0.053 | 0.052 | 0.008 | -0.182 | 0.173 | 0.076 | 0.058 | 0.043 |
| MRPL34 (UniProt Q9BQ48) | -0.029 | -0.167 | -0.116 | 0.101 | -0.048 | -0.03 | 0.006 | 0.018 | -0.004 | -0.174 | -0.046 | 0.107 | 0.092 | 0.164 | 0.042 | -0.137 | 0.102 | 0.196 | 0.086 | -0.51 (active) |
| NDUFS8 (UniProt O00217) | 0.015 | 0.045 | 0.023 | 0.033 | 0.039 | 0.027 | 0.029 | 0.007 | 0.014 | 0.035 | 0.087 | 0.034 | -0.02 | -0.083 | -0.099 | -0.145 | 0.017 | 0.005 | 0.034 | 0.075 |
| NBN (UniProt O60934) | 0.064 | 0.087 | 0.06 | 0.033 | 0.005 | 0.028 | 0.012 | 0.002 | -0.029 | 0.037 | -0.009 | -0.008 | -0.147 | -0.028 | -0.062 | -0.025 | 0.007 | 0.009 | -0.029 | -0.02 |
| NEU1 (UniProt Q99519) | 0.001 | -0.05 | -0.027 | 0.101 | 0.003 | 0 | -0.018 | -0.011 | 0.012 | -0.047 | -0.136 | -0.069 | -0.175 | 0.05 | 0.018 | -0.379 (active) | 0.166 | -0.021 | 0.049 | -0.131 |
| NCAPG (UniProt Q9BPX3) | -0.007 | 0.114 | 0.013 | -0.03 | 0.005 | 0.002 | 0.027 | 0.043 | -0.044 | -0.104 | -0.092 | -0.033 | 0.084 | 0.038 | -0.126 | -0.197 | -0.005 | -0.003 | -0.011 | 0.016 |
| NAA38 isoform 2 (UniProt Q9BRA0) | 0.139 | 0.083 | 0.092 | -0.003 | 0.034 | 0.015 | 0.044 | -0.016 | -0.009 | 0.082 | 0.047 | -0.021 | -0.034 | 0.02 | -0.095 | -0.397 (active) | -0.001 | 0.035 | 0.051 | -0.01 |
| NUDCD2 (UniProt Q8WVJ2) | 0.054 | -0.003 | 0.019 | -0.071 | 0.025 | 0.018 | -0.014 | 0.012 | -0.107 | -0.08 | -0.032 | -0.035 | -0.027 | 0.033 | -0.045 | -0.248 | -0.012 | 0.066 | -0.023 | -0.064 |
